Screens (PubChem)
The list is not random: actives were taken first. Their share in the collection is about 12%.
Shiga inhibitor: blocks Shiga toxin action in Vero cells; Vero cells, Shiga toxin protein synthesis inhibition reporter; inhibition, % at 38.7 µM; 290,000 compounds, 9.2% hits; AID 2315; in the data active means inhibition mostly above about 28%, no sharp cut-off; inactive means mostly below about 43%
NS1 inh: blocks influenza NS1 protein function; Potency, µM (titrated, usually from 46.1 µM); 270,000 compounds, 0.4% hits; further: actives are rising curves; nearly all actives have a fitted effect of over 50% in size
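Compounds were scored for reversing the slow growth caused by influenza A NS1 in S. cerevisiae, measured by optical density at 600 nm. Assay medium contained 2% galactose at pH 6.0; NS1-free yeast of the same strain were the positive control.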
SARS PLP yeast: SARS-CoV PLP inhibition in yeast; Potency, µM (highest dose often 32.9 µM), most hits filed as activators; S. cerevisiae expressing SARS-CoV PLpro, growth rescue; 330,000 compounds, 0.19% hits; further: nearly all actives have a fitted effect of over 55% in size
CHX counter: counter-screen for Shiga toxin inhibitors: cycloheximide protein synthesis inhibition | cell reporter, cycloheximide protein synthesis inhibition counterscreen | 300,000 compounds, 12% hits | max response, %; in the data active means max response mostly above about 13%, no sharp cut-off; inactive means mostly below about 14%; further: read at 38.3 µM for the half of the compounds with a filed dose
Hits are given with their value; ! = not active in a repeat. Unless noted, the call rests on the fitted dose curve.

Screening CCc1ccc2oc(-c3cc(N)ccc3Cl)nc2c1 returned Shiga inhibitor inactive, NS1 inh inactive, SARS PLP yeast inactive and CHX counter 14.9.
Cc1ccc2nc(NC(=O)CN(C)S(=O)(=O)c3ccc(Br)s3)sc2c1 was read as Shiga inhibitor inactive, NS1 inh inactive, SARS PLP yeast inactive and CHX counter 26.
O=C(O)/C=C\C(=O)Nc1ccccc1C#Cc1ccc(Br)cc1 was read as Shiga inhibitor 89, NS1 inh inactive, SARS PLP yeast inactive and CHX counter 56.
`CC(C)c1ccc([N+](=O)[O-])cc1S(=O)(=O)N1CCN(C)CC1` gave Shiga inhibitor inactive, NS1 inh inactive, SARS PLP yeast inactive and CHX counter inactive.
`COc1ccccc1/C=N/Nc1nncc2ccccc12` gave Shiga inhibitor active, NS1 inh inactive, SARS PLP yeast inactive and CHX counter 46.
`O=C(NC1CCCCC1)N(Cc1nc2ccccc2c(=O)[nH]1)C1CCCC1` gave Shiga inhibitor inactive, NS1 inh inactive, SARS PLP yeast inactive and CHX counter inactive.
`C=CCn1c(SCCOc2ccc(OC)cc2)nnc1C(C)NC(=O)Cc1ccc(OC)cc1` (configuration not stated) gave Shiga inhibitor inactive, NS1 inh inactive, SARS PLP yeast inactive and CHX counter inactive.
Screening CCN(CC)c1ccc(C(=O)O)cc1 returned Shiga inhibitor inactive, NS1 inh inactive, SARS PLP yeast inactive and CHX counter inactive.
`CCOc1ccc2ccc(OCC)c(/C=N/n3cnnc3)c2c1` gave Shiga inhibitor inactive, NS1 inh inactive, SARS PLP yeast inactive and CHX counter 9.4.
For CCCCCCOc1ccc(C(=O)O)cc1 the results were Shiga inhibitor 42, NS1 inh inactive, SARS PLP yeast inactive and CHX counter 16.
Screening COc1ccc(OC)c(C2=NOC(C(=O)Nc3cccc(C(C)=O)c3)C2)c1 (configuration not stated) returned Shiga inhibitor inactive, NS1 inh inactive, SARS PLP yeast inactive and CHX counter inactive.
O=C(O)c1cccc(CN2C(=O)SC(Nc3ccccc3)C2=O)c1 (configuration not stated) was read as Shiga inhibitor inactive, NS1 inh inactive, SARS PLP yeast inactive and CHX counter 17.
`COc1cc2oc(-c3ccc(O)cc3)cc(=O)c2c(OC)c1O` gave Shiga inhibitor inactive, NS1 inh inactive, SARS PLP yeast inactive and CHX counter inactive.
`CCOC(=O)N1CCN(C(=O)CSCC(=O)N=c2sc3cc(OC)ccc3n2C)CC1` gave NS1 inh inactive.
Screening O=C(Nc1ccc(N2CCN(C(=O)c3ccccc3)CC2)c(Cl)c1)c1ccc(Br)o1 returned Shiga inhibitor inactive, NS1 inh inactive, SARS PLP yeast inactive and CHX counter inactive.
CCOC(=O)N1CCN(C(=O)CSC2=NS(=O)(=O)c3cc(F)ccc3N2)CC1 was read as SARS PLP yeast inactive.
`Cc1cccc(C(=O)N=c2sccn2C)c1[N+](=O)[O-]` gave Shiga inhibitor 74, NS1 inh inactive, SARS PLP yeast inactive and CHX counter 50.
`Nc1ccc(O)c2c(=O)cc(-c3ccccc3Cl)oc12` gave Shiga inhibitor 61, NS1 inh inactive, SARS PLP yeast inactive and CHX counter 45!.
Screening CC(C)c1ccc(NC(=O)CSc2nc3ncccc3[nH]2)cc1 returned Shiga inhibitor inactive, NS1 inh inactive and CHX counter 18.8.
For Nc1cc(N)cc(-c2nc3ccccc3[nH]2)c1 the results were Shiga inhibitor inactive, NS1 inh inactive, SARS PLP yeast inactive and CHX counter 23.
Screening CCOC(=O)N1CCC(Nc2c(NCCCN(C)Cc3ccccc3)c(=O)c2=O)CC1 returned Shiga inhibitor inactive, NS1 inh inactive, SARS PLP yeast inactive and CHX counter inactive.
For CC(/C=N/N1CCN(c2ccccc2)CC1)=C\c1ccccc1 the results were Shiga inhibitor inactive, NS1 inh inactive, SARS PLP yeast inactive and CHX counter inactive.
For Fc1cccc(F)c1-n1c(CN2CCCC2)csc1=S the results were Shiga inhibitor inactive, SARS PLP yeast inactive and CHX counter inactive.
`CCOC(=O)c1[nH]nc(C(=O)c2ccc(Br)cc2)c1O` gave Shiga inhibitor 62.9, NS1 inh inactive, SARS PLP yeast inactive and CHX counter inactive.
Cc1cc(C(=O)COC(=O)C(C)NC(N)=O)c(C)n1Cc1ccco1 (configuration not stated) was read as Shiga inhibitor 94, SARS PLP yeast inactive and CHX counter 35.
For O=C(Cc1cccs1)Nc1nc(-c2cccnc2)cs1 the results were Shiga inhibitor inactive, NS1 inh inactive, SARS PLP yeast inactive and CHX counter inactive.
`CCOC(=O)CN1C(=O)S/C(=C/c2ccc3c(c2)n(C)c(=O)n3C)C1=O` gave Shiga inhibitor 43.9, NS1 inh inactive, SARS PLP yeast inactive and CHX counter 40.2.
Screening O=C(COC(=O)c1cccs1)NC1CCCCC1 returned Shiga inhibitor 94, NS1 inh inactive, SARS PLP yeast inactive and CHX counter 43.
For O=C(CCc1nnc(C2CCCCC2)o1)N1CCN(C2CCCCC2)CC1 the results were Shiga inhibitor inactive, NS1 inh inactive, SARS PLP yeast inactive and CHX counter inactive.
Screening COC(=O)c1cc(-c2c[nH]c3ccccc23)n[nH]1 returned Shiga inhibitor inactive, NS1 inh inactive, SARS PLP yeast inactive and CHX counter 10.3.
Screening Cc1ccc(NCC(=O)c2ccc(C)cc2)cc1 returned Shiga inhibitor 48.0, NS1 inh inactive, SARS PLP yeast inactive and CHX counter 39.0.
Screening COCCCNC(=O)CCCC(=O)NCCCOC returned Shiga inhibitor inactive, NS1 inh inactive, SARS PLP yeast inactive and CHX counter inactive.
For O=C(Nc1ccccc1N1CCOCC1)c1cc2ccccc2o1 the results were Shiga inhibitor inactive, NS1 inh inactive, SARS PLP yeast inactive and CHX counter inactive.
O=C(Cc1cccs1)NCc1ccc2c(c1)OCO2 was read as Shiga inhibitor 53.2, NS1 inh inactive, SARS PLP yeast inactive and CHX counter 17.4.
C=CCn1c(SCc2ccccc2)nc2scc(-c3ccc(C)o3)c2c1=O was read as Shiga inhibitor inactive, NS1 inh inactive, SARS PLP yeast inactive and CHX counter inactive.
`COc1ccc(/C=C/C(=O)OCn2c(SC)nnc(C)c2=O)cc1OC` gave Shiga inhibitor inactive, SARS PLP yeast inactive and CHX counter inactive.
Screening COc1ccc(/C=N/NC(=O)c2cccc(NC(=O)c3ccc(Cl)cc3)c2)c(OC)c1 returned Shiga inhibitor 31, NS1 inh inactive, SARS PLP yeast inactive and CHX counter inactive.
For C=CCNc1cc(F)ccc1S(=O)(=O)NCC=C the results were SARS PLP yeast inactive.
For O=C(Nc1ccc(N2CCCCC2)cc1)c1ccc2c(c1)OCCO2 the results were Shiga inhibitor 75.4, NS1 inh inactive, SARS PLP yeast inactive and CHX counter 34.9.
For O=C(NCc1ccccc1)c1cc2ccccc2oc1=O the results were Shiga inhibitor 43.5, NS1 inh inactive, SARS PLP yeast inactive and CHX counter 49.7.
Screening O=C(Nc1ccc(Cl)cn1)c1ccccc1[N+](=O)[O-] returned Shiga inhibitor inactive, SARS PLP yeast inactive and CHX counter 18.4.
